Screening data as filed in PubChem.
Sampled rows, rich in hits. Any-hit rate of the full collection: about 7.8%.
VACV mCherry inh = qHTS for Stage-Specific Inhibitors of Vaccinia Orthopoxvirus: mCherry Reporter Primary qHTS. Vaccinia virus mCherry reporter infection, fluorescence. Potency, µM (titrated, usually from 36.5 µM), for inactives: at the highest dose activity change, negative = inhibition, usual class: inhibitors. 310,000 compounds, 0.63% hits. AID 720579, 2013; calls by dose curve; tested in A549 cells; note: potency is the fitted concentration of half-maximal effect; nearly all actives have a fitted effect of over 35% in size
HCMV inh = qHTS Assay for inhibitors of the human cytomegalovirus (HCMV); activity change, negative = inhibition, % at 57.5 µM; HFF cells, HCMV-luciferase reporter, 72 h; hits give low values; 410,000 compounds, 4.5% hits; in the data active = activity change below about -60%; inconclusive = no clear call, values can overlap the other calls; inactive = above about -39%
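Compounds were evaluated in HFFs infected with an HCMV luciferase reporter virus (MOI 1 PFU/cell). Luciferase in lysates collected 72 h post infection served as the replication measure.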
Marburg entry inh = qHTS for inhibitors of binding or entry into cells for Marburg Virus. Marburg virus pseudotyped entry inhibition, cell reporter. Potency, µM (series often up to 37.8 µM), for inactives: at the top dose activity change, negative = inhibition, actives largely listed as inhibitors. 300,000 compounds, 1.8% hits. AID 540276, 2011; calls by dose curve; tested in HEK293 cells; note: potency is the fitted concentration of half-maximal effect
VACV Venus inh = qHTS for Stage-Specific Inhibitors of Vaccinia Orthopoxvirus: Venus Reporter Primary qHTS. Vaccinia virus Venus reporter expression, fluorescence. Potency, µM (series often up to 36.5 µM), for the others: top-dose activity change, negative = inhibition, usual class: inhibitors. AID 720580, 2013. 330,000 compounds, 0.46% hits; calls by dose curve; tested in A549 cells; note: potency is the fitted concentration of half-maximal effect; nearly all actives have a fitted effect of over 30% in size
HCV inh = qHTS Assay for Inhibitors of Hepatitis C Virus (HCV); Huh7.5.1 HCVcc-Cre infection, luciferase reporter, 44 h; Potency, µM (doses to about 41.8 µM), for the others: top-dose activity change, negative = inhibition, usual class: inhibitors; 340,000 compounds, 3.4% hits; AID 651820, 2012; active = well fitted inhibition curve with a large enough effect; inconclusive = small, poorly fitted or top-dose-only effect, or another doubt; inactive = no such curve, though single readings can be large or run the other way; note: potency is the fitted concentration of half-maximal effect
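After 44 h co-culture of compound, cells and HCVcc-Cre (~0.5 moi), substrate is added for 15 min at room temperature and luciferase measured over 15 sec. Cells were seeded at 1,000/well and pre-cultured 4 h.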
Lassa entry inh = qHTS for Inhibitors of binding or entry into cells for Lassa Virus; Lassa virus pseudotype entry inhibition, cell reporter; Potency, µM (series often up to 37.9 µM), inactives show at the top dose activity change, negative = inhibition, most hits filed as inhibitors; 300,000 compounds, 1.2% hits; AID 540256, 2011; calls by dose curve; tested in HEK293 cells; note: potency is the fitted concentration of half-maximal effect; nearly all actives have a fitted effect of over 50% in size
An asterisk follows results filed as active; i = inactive; ? = inconclusive; · = no result given; [ ] = remark or other dose. % is set by controls: 0 for no effect and ±100 for the full control effect.

SMILES	VACV mCherry inh	HCMV inh	Marburg entry inh	VACV Venus inh	HCV inh	Lassa entry inh
C/C(=N\NC(=O)c1nnn(-c2nonc2N)c1CN(C)c1ccccc1)c1ccccc1O	?	-100.1*	8.91µM*	?	?	?
CCCn1nc(NC(=O)c2cccs2)c2cc3cc(C)ccc3nc21	-21.3%[7.34 µM]	24.7	1.3%[46.1 µM]	-24.1%[7.34 µM]	22.4µM*	?
C=CCCCN1C(=O)NC(c2ccccc2)C(C(=O)OC)=C1C (stereo not given)	·	·	-29.4%[14.2 µM]	·	·	·
COc1ccc(N2CCN(C(=O)c3cccnc3SCc3cccc(Br)c3)CC2)cc1	-6.9%	9.3	?	-17.2%	?	12.6µM*
CC(=O)c1cccc(NC(=O)C2CCCN2S(=O)(=O)c2ccccc2C(F)(F)F)c1 (stereo not given)	-11.0%	2.8	·	-7.6%	·	·
CCN(CC)CCOc1nnc(-c2ccc(OC)cc2)c2ccccc12	·	-71.9*	·	·	-22.6%	·
CCCCSc1nnc2c(n1)OC(c1ccc(Br)s1)Nc1ccccc1-2 (stereo not given)	i	64.7	15.1%[46.1 µM]	-6.9%	·	25.0%[46.1 µM]
CCOC(=O)CNC(=O)Nc1cc(C(=O)NCc2ccccc2OC)ccc1N1CCCC1	-9.0%	15.0	·	-3.1%	·	12.4%[46.1 µM]
CC(C)N(CCO)Cc1nc(N2CCOCC2)c2cc(Cl)ccc2n1	-7.7%	·	·	0.0%	·	·
COc1ccc(-c2nnc(SC(C)C(=O)O)o2)cc1 (stereo not given)	3.0%	10.2	5.8%[46.1 µM]	12.5%	·	-28.6%[46.1 µM]
O=c1oc2ccccc2n1Cc1cccc(F)c1	·	?	·	·	5.8%	·
Cc1cc(Cl)n2c(nc3cc(F)c(F)cc32)c1C#N	?	-99.0*	12.6µM*	-22.9%	?	?
CCOC(=O)c1sc(NC(=O)Nc2cccc(Cl)c2)cc1C	?	-95.2*	?	?	?	?
O=C(Nc1ccc2nc(-c3cccs3)c(-c3cccs3)nc2c1)N1CCCC1	-4.6%	·	·	-13.7%	·	·
CCCN1CCc2c(sc(NC(=O)CCS(=O)(=O)c3ccccc3)c2C(N)=O)C1	-11.1%	-92.4*	2.0%	-19.3%	-22.4%	2.1%
CCC(O)C1CCN(Cc2cn(Cc3ccccc3)nc2-c2cc3ccccc3o2)CC1 (stereo not given)	-7.4%	-61.3*	·	-26.8%	?	·
CC(C)[Si]1(C(C)C)OCC2OC(n3cnc4c(N)ncnc43)C(N)C2O[Si](C(C)C)(C(C)C)O1 (stereo not given)	-30.0%	-26.8	12.6µM*	-27.8%	?	?
CN1C(=O)CC(CC(=O)N2CCCCC2CCO)(c2cccc(F)c2)C1=O (stereo not given)	-10.0%	·	·	0.2%	·	·
COc1ccc(/C=C/C(=O)Nc2ccc(S(=O)(=O)N3CCOCC3)cc2)c(OC)c1	·	?	·	·	10µM*	·
COc1ccccc1CN(Cc1cc2cc(C)cc(C)c2[nH]c1=O)Cc1nnnn1CC1CCCO1 (stereo not given)	-24.2%	6.9	10.3µM*	-12.9%	-20.6%	?
COc1ccccc1NC(=O)C1=C(C)Nc2nc(SCc3ccccc3Cl)nn2C1c1ccccn1 (stereo not given)	i	-14.4	8.9%[46.1 µM]	-8.4%	·	-13.4%[46.1 µM]
CCOC(=O)C1C(c2ccc(C(=O)O)cc2)NC(=O)NC1(O)C(F)(F)F (stereo not given)	-15.1%	-71.8*	5.5%[46.1 µM]	-5.6%	14.8%	-1.9%
COc1ccc(-c2noc(N3CCN(c4cccc(Cl)c4)CC3)n2)cc1OC	-24.2%	-7.7	·	-15.1%	·	-12.8%[46.1 µM]
Cn1cnc([N+](=O)[O-])c1S(=O)(=O)Oc1ccc(Cl)cc1	?	17.6	11.2µM*	-14.5%	?	?
CCc1nc2ccc(C(=O)NCc3ccc(OC)c(OC)c3)cc2nc1CC	-13.8%	28.2	·	-4.8%	·	-16.3%[46.1 µM]
Cc1ccc(NC(=O)c2c(C)oc3nc(C)nc(N4CCCC4)c23)c(C)c1	-0.1%	-32.1	·	-14.5%	·	?
